Screening results: PubChem, National Center for Advancing Translational Sciences (NCATS)
This is a sample that favours compounds with a hit; in the whole collection about 1.6% have one here.
p53ts 39C kill: cytotoxicity in p53ts cells at nonpermissive temperature; Potency, µM (top dose mostly 46.1 µM), inactives show at the top dose activity change, negative = cell killing, hits mostly cytotoxic; 130,000 tested, 1.5% active; H1299-p53A138V viability at 39C, ATP luminescence, 24 h; further: on the % scale 0 is the no-effect control and ±100 the full control effect; nearly all actives have a fitted effect of over 55% in size
p53ts 32C tox: kills p53ts cells at the permissive temperature. 130,000 tested, 0.93% active. H1299-p53A138V at 32C, ATP luminescence viability, 24 h. Potency, µM (titrated, usually from 46.1 µM), for inactives: at the top dose activity change, negative = cytotoxicity, hits mostly cytotoxic;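 further: 0% = DMSO and -100% = full killing by reference compound; nearly all actives have a fitted effect of over 55% in size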
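Viability by ATPlite luminescence after 24 h compound treatment (up to 46 uM) at the permissive 32C. Cells are H1299 carrying p53 A138V. Scale runs from DMSO basal to 100 uM tamoxifen as full kill; AC50 from Hill fits.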
IkB signaling: suppresses IkB signaling in ABC-DLBCL reporter cells. ABC-DLBCL IkBa-CBG/CBR dual luciferase ratio, 4 h; response scale: scaled: untreated 0%, proteasome inhibitor 100%. Potency, µM (doses to about 57.1 µM), for the others: top-dose IkBa stabilization activation. 110,000 tested, 0.04% active. AID 445; active means well fitted curve in the direction sought with a large enough effect in the signal ratio, not every such curve was filed as active; inconclusive means small, poorly fitted or top-dose-only effect, or a change in a side signal; the % refers to the signal ratio;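 further: the direction sought is a rising ratio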
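In this assay, an IκBα–CBG68 fusion accumulates when IKK-driven degradation is blocked; native CBR normalizes for cell number. OCI-Ly3 cells were treated 4 h with compound and doxycycline, then green and red light read after Chroma-Glo addition.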
Peg3 imprint: induces erasure of genomic imprints in mouse ES cells; mouse ES Peg3-LacZ reporter, beta-gal luminescence, 40 h; Potency, µM (top dose mostly 60.7 µM), without a hit: at the highest dose activity change, positive = activation, hits mostly activators; 110,000 tested, 0.02% active; AID 1948
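Readout: BetaGlo luminescence (5 min, room temp) for LacZ from the normally silent maternal Peg3 allele in female Peg3LacZ-Neo ES cells. Cells 300/well, 40 h, 37C, 5% CO2. Data normalized per plate to negative controls.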
The depositor's hits bear a star; ? = inconclusive; . = not tested or not shown; [ ] = dose if it differs, or a comment. Unless noted, the call rests on the fitted dose curve; in most records, active means well fitted curve in the direction sought with a large enough effect; inconclusive means small, poorly fitted or top-dose-only effect, or another doubt; inactive means no such curve, though single readings can be large; an effect the other way counts as inactive or inconclusive. Potency means the concentration at half of the fitted maximal effect.

SMILES	p53ts 39C kill	p53ts 32C tox	IkB signaling	Peg3 imprint
COCCNC(=O)c1ccc(-n2c(=O)c(=O)[nH]c3ccccc32)cc1	8.7%	7.5%	.	.
COc1cccc(OCc2nc3ccccc3n2C)c1	20µM*	?	0.5%	-49.8%[10.9 µM]
CCOc1ccc(C(=O)Nc2nnn(CC)n2)cc1	12.6µM*	10µM*	-1.8%	-79.9%
O=C(O)c1ccccc1NS(=O)(=O)c1ccc(Cl)c(Cl)c1	12.8%	18.9%	.	.
CC(=O)c1cccc(NC(=O)c2cc3ccccn3n2)c1	12.6µM*	12.6µM*	?	-71.6%
O=C(CCC1CCCC1)Nc1ccc(OCC(=O)N2CCOCC2)cc1	?	7.94µM*	.	.
CC(O)[C@@H](O)[C@H]1CNc2nc(N)[nH]c(=O)c2N1 (some centres not stated)	.	.	.	-8.0%
CCOc1ccc(C(=O)Nc2cccc(C)n2)cc1	?	5.01µM*	30.1%	.
COc1ccc(-n2nc3c(N4CCC(C(=O)NCc5cccc(F)c5)CC4)nnc(C)c3c2C)cc1	5.01µM*	?	-1.3%	7.3%[10.9 µM]
CCOc1ccc(CCNC(=O)Cn2c(-c3cccs3)cc3cc(F)ccc32)cc1OCC	7.94µM*	-17.0%	?	-9.9%[10.9 µM]
Cc1cccc(CCNC(=O)c2ccc3c(c2)nc2n3CCCCC2)c1	7.94µM*	12.6µM*	?	-6.9%[10.9 µM]
Cc1ccc2oc(-c3ccc(NC(=O)CCC(=O)O)cc3)nc2c1	15.8µM*	?	?	-18.3%[10.9 µM]
Nc1nc2c(nc(Br)n2[C@@H]2O[C@H]3COP(=O)(O)O[C@@H]3[C@H]2O)c(=O)[nH]1	18.8%	11.1%	7.6%	.
COc1cc2c(cc1OC)CN(C(=O)CC1CC3CCC1C3)CC2 (configuration not stated)	12.6µM*	10µM*	?	-65.8%
Cc1ccc(NC(=O)N2CC3CCCN3c3ccccc32)cc1C (configuration not stated)	-11.1%	?	?	-8.9%[10.9 µM]
CCCOc1ccc(CC2C(=O)Nc3ccc(Br)cc32)cc1 (configuration not stated)	20µM*	?	-0.6%	-6.1%[10.9 µM]
CCN(CCO)CCCC(C)Nc1ccnc2cc(Cl)ccc12 (configuration not stated)	0.6%	-5.8%	.	-8.1%
O=C(Nc1ccc2c(c1)OCO2)c1cccs1	?	?	0.9%	-77.8%
C=CCC1C=CC(Oc2ccc(F)cc2C)C(CO)O1 (configuration not stated)	2.0%[9.22 µM]	2.3%[9.22 µM]	.	.
Cc1cccc(NC(=O)c2nc(S(C)(=O)=O)ncc2Cl)c1	?	?	?	-42.3%[10.9 µM]
Cc1ccc2nc3ccc(N4CCN(C)CC4)nn3c(=O)c2c1	?	3.98µM*	-2.8%	-15.0%
CCOc1cccc2c1OC(c1cc(OC)c(OC)c(OC)c1)N1N=C(c3ccc(C)o3)CC21 (configuration not stated)	?	11.2µM*	.	.
O=C(OCC1OC(OC(=O)c2cc(O)c(O)c(OC(=O)c3cc(O)c(O)c(O)c3)c2)[C@@H](OC(=O)c2cc(O)c(O)c(OC(=O)c3cc(O)c(O)c(O)c3)c2)C(OC(=O)c2cc(O)c(O)c(OC(=O)c3cc(O)c(O)c(O)c3)c2)C1OC(=O)c1cc(O)c(O)c(OC(=O)c2cc(O)c(O)c(O)c2)c1)c1cc(O)c(O)c(OC(=O)c2cc(O)c(O)c(O)c2)c1 (some centres not stated)	6.31µM*	10µM*	.	-82.9%
C=C1C(=O)C=C2CN(C(=O)c3ccccc3)[C@@](Cc3ccc(F)cc3)(C(=O)OC)[C@@H]12	3.16µM*	3.16µM*	.	-34.5%
COc1ccc(-c2nnc(Nc3nc4c(OC)cccc4s3)o2)c(OC)c1	10µM*	?	?	-31.1%
SMILES	p53ts 39C kill	p53ts 32C tox	IkB signaling	Peg3 imprint
Cc1csc(C(C#N)C(=O)c2cc3ccccc3o2)n1 (configuration not stated)	5.01µM*	5.01µM*	?	-59.3%
Cc1ccc(NC(=O)c2ccc(NC(=O)N3CCSc4ncccc43)cc2)c(C)c1	-19.8%	-1.8%	2.7%	-11.0%[10.9 µM]
Cc1ccccc1OCCCn1c(CCNC(=O)C2CCCCC2)nc2ccccc21	15.8µM*	-11.5%	?	-9.2%[10.9 µM]
CC(=O)Nc1ccc(NC(=O)c2nc(S(=O)(=O)Cc3ccc(F)cc3)ncc2Cl)cc1	10µM*	-17.9%	0.4%	-37.1%[10.9 µM]
COc1ccc(C(=O)[C@H]2[C@H]3[C@@H](C(=O)[C@@H]4OC[C@H]3O4)[C@H]3C=Cc4ccccc4N32)c(OC)c1	.	.	0.6%[11.4 µM]	.
CC(=O)N1CCCc2ccc(NC(=O)c3ccc(C(F)(F)F)cc3)cc21	-4.9%	-16.8%	-0.8%	19.9%[10.9 µM]
CN(C)S(=O)(=O)c1nc(Cl)c2[nH]cnc2n1	-8.3%[9.22 µM]	-3.6%[9.22 µM]	0.7%[11.4 µM]	4.4%[10.9 µM]
COc1ccc(NC(=O)C2CCCN(c3nnc(C)c4c(C)n(-c5ccccc5)nc34)C2)cc1Cl (configuration not stated)	10µM*	?	?	-14.8%[10.9 µM]
Cc1ccc(CSc2nc(=O)c3c(C)cc(C)nc3n2C2CC2)cc1	15.0%	-10.7%	?	-5.5%[10.9 µM]
COc1cc(C(=O)NC(c2ccccc2Cl)c2cc(Cl)c3cccnc3c2O)cc(OC)c1OC (configuration not stated)	?	?	4.4%	-33.8%[10.9 µM]
O=c1c2ccccc2oc2cc(O)c([C@@H]3COC[C@@H](CO)[C@@H](O)[C@@H](O)[C@H]3O)c(O)c12	.	.	0.3%[11.4 µM]	.
Cc1cc(Br)cc(C)c1NC(=O)c1cnc2ccccn2c1=O	-26.7%	2.0%	-2.7%	2.9%[10.9 µM]
CCc1ccc(S(=O)(=O)Nc2cccc(-c3ccc(N4CCCCC4)nn3)c2)s1	15.8µM*	12.6µM*	-2.1%	-15.4%[10.9 µM]
O=C(Nc1ncc2c(n1)CC(c1ccccc1)CC2=O)c1ccco1 (configuration not stated)	3.5%	-5.6%	-1.1%	-5.6%
COCn1c(-c2ccc(OC)cc2)nc2ccccc21	11.2µM*	7.94µM*	.	.
CCSc1nc2sc3c(c2c(=O)n1-c1ccc(C)c(Cl)c1)CCN(C(C)=O)C3	6.7%	2.2%	0.8%	16.2%[10.9 µM]
Cc1cccc(NC(=O)c2sc3nc4c(cc3c2N)CCCCCC4)c1C	-16.3%	-5.8%	2.51µM*	-18.8%[10.9 µM]
Nc1cccc2cc(S(=O)(=O)Nc3ccc(C(=O)O)cc3)ccc12	1.9%[9.22 µM]	3.6%[9.22 µM]	-0.6%[11.4 µM]	-2.3%[10.9 µM]
CCCCCCCC/C=C\CCCCCCCC(=O)N[C@@H](CO)Cc1ccc(O)cc1	31.6µM*	?	?	-32.3%
Cc1ccc(Sc2ccc(N3CCC(C(=O)Nc4cc(C)cc(C)c4)CC3)nn2)cc1	12.6µM*	?	?	-1.1%[10.9 µM]
Fc1ccc([C@H]2CCNC[C@H]2COc2ccc3c(c2)OCO3)cc1	10µM*	31.6µM*	?	-33.4%
CCN(CC)CCC[C@H](C)Nc1c2ccc(Cl)cc2nc2ccc(OC)cc12	10µM*	5.01µM*	?	-10.3%[16.8 µM]
COc1ccc(-c2cc(C(=O)NCCc3ccccc3)c3c(-c4ccccc4)[nH]nc3n2)cc1	12.6µM*	?	?	-4.9%[10.9 µM]
Fc1ccc(Cc2cn3cc(-c4ccccc4)nc3s2)cc1	2.51µM*	3.16µM*	?	-20.0%[10.9 µM]
C=CC(=O)OCCOCCOC(=O)C=C	31.6µM*	-1.4%[1.84 µM]	?	-26.9%
CCn1c2ccccc2c2cc(CN3CCN(Cc4ccc(OC)c(OC)c4)CC3)ccc21	25.1µM*	-7.2%	?	-15.6%[10.9 µM]
